# From PubChem BioAssay (NCI)
# Several values for one entry are separate records, joined by “and”; a condition that tells them apart may be missing. Identical values can stand only once. Compounds without any hit were thinned out: in the full panel of roughly 83,000, 20% have a hit.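 Negative percent growth values reflect cell death: -40 means 40% of the cells present at the start died, and -100 means all died.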 Activity calls are given as the source filed them. Rule for the calls: active = growth percent below 10; inactive = the rest. Where a SMILES comes first, the peptide text is derived from it.
# Key:
# Test in all cases: NCI-60 one-dose screen, 48 h (100 = growth as untreated, 0 = no growth, -100 = all killed)
# SK-MEL-2 melanoma = conditions: 10 µM unless noted
# EKVX NSCLC = conditions: 10 µM
# SN12C renal = conditions: 10 µM unless noted
# UO-31 renal = conditions: 10 µM unless noted
# TK-10 renal = tested on: TK-10 renal
# ACHN renal = conditions: 10 µM unless noted
# CAKI-1 renal = conditions: 10 µM unless noted
# A498 renal = conditions: 10 µM unless noted
# CCRF-CEM leukemia = conditions: 10 µM
# MOLT-4 leukemia = conditions: 10 µM unless noted
SMILES,growth (SK-MEL-2 melanoma),growth (EKVX NSCLC),growth (SN12C renal),growth (UO-31 renal),growth (TK-10 renal; 10 µM unless noted),growth (ACHN renal),growth (CAKI-1 renal),growth (A498 renal),growth (CCRF-CEM leukemia),growth (MOLT-4 leukemia),growth (TK-10 renal; 10 µM),growth (TK-10 renal; 100 µM)
CCCCCCCCCCCCCCCCC(C(=O)O)C(O)(CC(=O)O)C(=O)O (stereo not given),95.4% (inactive) and -42.9% (active),38.2% (inactive),110% (inactive) and 17.4% (inactive),98.7% (inactive) and 59.3% (inactive),94.1% (inactive) and 34% (inactive),96.8% (inactive) and 28.4% (inactive),103% (inactive) and 74.9% (inactive),113% (inactive),2.43% (active),90.3% (inactive) and 1.35% (active),–,–
CCCCNc1ccc(Nc2ccccc2)cc1,87.3% (inactive),37% (inactive),71.9% (inactive),86.6% (inactive),73.6% (inactive),77.6% (inactive),94.6% (inactive),82.7% (inactive),–,84.6% (inactive),–,–
CN(C)CC1CCCCCC(CN(C)C)C1=O (stereo not given),106% (inactive),111% (inactive),94.9% (inactive),10.5% (inactive),-22.3% (active),-49.8% (active),-48.5% (active),117% (inactive),–,20.7% (inactive),–,–
CC1(C)COC(=S)N1,107% (inactive),94.1% (inactive),93.5% (inactive),90.7% (inactive),101% (inactive),97.5% (inactive),95.7% (inactive),121% (inactive),108% (inactive),108% (inactive),–,–
CC1=C/C(O)CC(=O)Cc2nc(co2)C(=O)N2CCC=C2C(=O)OC(C(C)C)C(C)/C=C\C(=O)NC/C=C\1 (stereo not given),21.8% (inactive),90.2% (inactive),87.9% (inactive),75.1% (inactive),127% (inactive),86.2% (inactive),81% (inactive),90.9% (inactive),37% (inactive),77.4% (inactive),–,–
O=C1CSC2=NCCN12,89% (inactive),99% (inactive) and 64.7% (inactive),106% (inactive) and 93.2% (inactive),84.6% (inactive) and 90.1% (inactive),101% (inactive) and 106% (inactive),98.1% (inactive) and 103% (inactive),95.6% (inactive),92.8% (inactive) and 99.7% (inactive),–,106% (inactive) and 67.1% (inactive),–,–
NC(Cc1ccccc1)C(=O)NC(Cc1ccccc1)C(=O)O (stereo not drawn) (H-Phe-Phe-OH; configuration not given here),99.1% (inactive) and 104% (inactive),98% (inactive),103% (inactive) and 101% (inactive),88.5% (inactive) and 86.9% (inactive),105% (inactive),103% (inactive),106% (inactive) and 97.1% (inactive),93.2% (inactive) and 102% (inactive),118% (inactive) and 98.4% (inactive),100% (inactive) and 101% (inactive),–,–
NC1CCC(C(=O)O)CC1 (stereo not given),104% (inactive) and 102% (inactive),103% (inactive) and 105% (inactive),97% (inactive) and 103% (inactive),105% (inactive) and 87% (inactive),97.7% (inactive) and 102% (inactive),106% (inactive) and 105% (inactive),96.7% (inactive) and 90.7% (inactive),94.7% (inactive) and 86.6% (inactive),80.9% (inactive) and 79.5% (inactive),107% (inactive) and 98% (inactive),–,–
Oc1ccc(Cc2ccccc2Cl)c(O)c1,97.8% (inactive),96.3% (inactive),91.2% (inactive),61.1% (inactive),103% (inactive),92% (inactive),91% (inactive),75.3% (inactive),94.1% (inactive),88.7% (inactive),–,–
C#CCOC(=O)Nc1ccccc1,109% (inactive),99.1% (inactive),101% (inactive),97.7% (inactive),103% (inactive),114% (inactive),98% (inactive),75.2% (inactive),112% (inactive),104% (inactive),–,–
COc1ccc2cc1Oc1ccc(cc1)C[C@H]1c3cc(c(OC)cc3CCN1C)Oc1c(OC)c(OC)cc3c1[C@H](C2)N(C)CC3,131% (inactive),80.5% (inactive),82.2% (inactive),3.4% (active),–,74.1% (inactive),68.9% (inactive),72.1% (inactive),3.76% (active),28.2% (inactive),76.7% (inactive),71.7% (inactive) and 56.9% (inactive)
Nc1nc(N)c2[nH]cnc2n1,109% (inactive),97.5% (inactive),102% (inactive),86.9% (inactive),121% (inactive),89.3% (inactive),84.6% (inactive),109% (inactive),98.2% (inactive),92.6% (inactive),–,–
Cc1cc(-c2ccc(N=Nc3ccc4c(S(=O)(=O)O)cc(S(=O)(=O)O)c(N)c4c3O)c(C)c2)ccc1N=Nc1ccc2c(S(=O)(=O)O)cc(S(=O)(=O)O)c(N)c2c1O,112% (inactive),86.6% (inactive),99.1% (inactive),74.1% (inactive),112% (inactive),91.6% (inactive),86.9% (inactive),103% (inactive),–,–,–,–
O=C(/C=C/c1ccccc1)c1ccccc1,101% (inactive),93.4% (inactive),100% (inactive),79.3% (inactive),114% (inactive),107% (inactive),99.2% (inactive),94.2% (inactive),–,–,–,–
Cc1ccc(=O)[nH]n1,116% (inactive) and 99.5% (inactive),114% (inactive) and 115% (inactive),107% (inactive) and 99.3% (inactive),90.9% (inactive) and 95.1% (inactive),110% (inactive) and 101% (inactive),114% (inactive) and 108% (inactive),103% (inactive) and 97.7% (inactive),110% (inactive) and 94.1% (inactive),107% (inactive) and 99.6% (inactive),105% (inactive) and 101% (inactive),–,–
CC(=O)OCC1OC(OC(C)=O)C(OC(C)=O)C(OC(C)=O)C1OC(C)=O (stereo not given),109% (inactive) and 111% (inactive),99.7% (inactive),104% (inactive) and 105% (inactive),79.8% (inactive) and 94.2% (inactive),110% (inactive) and 106% (inactive),96.4% (inactive) and 105% (inactive),97.1% (inactive) and 100% (inactive),112% (inactive) and 85.9% (inactive),–,98.9% (inactive) and 99.9% (inactive),–,–
OCC1OC(O)C(O)C(O)C1O (stereo not given),115% (inactive),114% (inactive),103% (inactive),97.4% (inactive),100% (inactive),99.9% (inactive),89% (inactive),105% (inactive),–,96.6% (inactive),–,–
O=CN1CCCCC1,125% (inactive),94.9% (inactive),104% (inactive),97.2% (inactive),125% (inactive),109% (inactive),96.9% (inactive),84.1% (inactive),–,121% (inactive),–,–
CC(C)(O)C(=O)O,112% (inactive),94% (inactive),102% (inactive),95.2% (inactive),98.9% (inactive),104% (inactive),101% (inactive),103% (inactive),–,108% (inactive),–,–
